Screen size: about 320,000 compounds; about 22,000 (6.9%) were called active. Another 27% or so got no clear call; they are omitted. Many of the other results were omitted from the sample, so actives are more common in it than they were. A number with no mark means an inactive call. Calls follow the shape of the dose curve; as a rule, active = well fitted inhibition curve with a large enough effect; inconclusive = small, poorly fitted or top-dose-only effect, or another doubt; inactive = no such curve, though single readings can be large or run the other way.
% is scaled to controls: 0 for no effect and ±100 for the full control effect; potency is read from the fitted curve at half-maximal effect.

The assay is described as follows: Primary qHTS for delayed death inhibitors of the malarial parasite plastid, 96 hour incubation. Particulars: P. falciparum luciferase reporter growth; series mostly up to 28.7 µM; activity change, negative = inhibition: at the top concentration. In outline: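 Erythrocytes infected with luciferase-expressing P. falciparum were dispensed at 2% hematocrit and 0.05% parasitemia (final), then incubated with compounds 96 hours at 37 C in 5% CO2. Luminescence after detection reagent addition reported growth.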
Background: In qHTS, concentration-response curves come from the screen itself.
As to `O=C(NNS(=O)(=O)c1ccccc1C(F)(F)F)c1cc2ncc(C(F)(F)F)cc2s1`, the “activity change, negative = inhibition” value is -1.47%.
`CCN1N=C(c2ccccc2)CCC1=O`: the “activity change, negative = inhibition” value is 49.6%.
On to `O=c1cc(CSc2ccccn2)nc(N2CCN(c3ccccc3)CC2)[nH]1`, for which the activity change, negative = inhibition is -8.4% [at 5.75 µM].
For `N#Cc1nc(Cc2cccc3ccccc23)oc1NCc1ccc2c(c1)OCO2`, the Potency is 14.7 µM (active).
Turning to `CC(=O)C[C@@H](O)CC(=O)[C@H]1OC(=O)CCCCCCc2ccccc21`, the “activity change, negative = inhibition” value was 33.7%.
On the same count and under the same terms, then `Cc1cc(NC(=O)CCC(=O)N(CC(=O)NC2CCCC2)c2ccc(F)cc2)no1`, with 40.9%; and `O=C(CNC(=O)c1ccccc1)Oc1ccc([N+](=O)[O-])cc1`, with 1.08%.
Take `CN1CCN(CC(=O)Nc2sc3c(c2C#N)CCC(C(C)(C)C)C3)CC1` (configuration not stated): the “activity change, negative = inhibition” value was 4.93%.
As to `CCCCN1C(=O)/C(=C/C=C2/C=Cc3ccccc3N2CC)SC1=S`, the Potency is 0.117 µM (active).
`COc1cc2ccccc2cc1C(=O)Nc1ccc(S(=O)(=O)Nc2cc(C)on2)cc1`: the “activity change, negative = inhibition” value is 64.4%.
Regarding `COc1ccc(-c2oc3ncn(Cc4ccco4)c(=N)c3c2-c2ccc(OC)cc2)cc1`, the Potency is 6.57 µM (active).
With `COc1ccc(NCCc2ccccn2)cc1`, the “activity change, negative = inhibition” value is 30.7%.
On to `O=C(NCc1ccccc1Cl)C1CCC(CNc2c(N3CCCCC3)c(=O)c2=O)CC1` (configuration not stated), for which the Potency is 10.4 µM (active).
In the case of `Cc1cccc(NC(=O)NC2(C)CCS(=O)(=O)C2)c1` (configuration not stated), the “activity change, negative = inhibition” value is 18.6%.
With `Cc1nnc(SC(C)C(=O)Nc2ccc(S(=O)(=O)NC3CCCCC3)cc2)s1` (configuration not stated), the “activity change, negative = inhibition” value is -8.76%.
For `Cc1ccc(OCCCC(=O)Nc2ccc3c(c2)OCCO3)cc1`, the “activity change, negative = inhibition” value is 37.2%.
For `CCn1c(=N)c(C(=O)NCCCOC)cc2c(=O)n3cccc(C)c3nc21`, the “activity change, negative = inhibition” value is 0%.
On to `CC(Oc1cccc(Cl)c1)C(=O)Nc1ccc(S(=O)(=O)Nc2ncccn2)cc1` (configuration not stated), for which the “activity change, negative = inhibition” value was 15.6%.
As to `OC(c1ccccc1)C(CN1CCOCC1)c1ccccc1` (configuration not stated), the “activity change, negative = inhibition” value was -25.2%.
Consider `COC(=O)c1ccc(CNC(=O)C2CCC(=O)N(Cc3ccccn3)C2)cc1` (configuration not stated), for which the “activity change, negative = inhibition” value was 238%.
Consider `Cc1ccc(SCC(=O)Nc2ncc(C)s2)cc1`, for which the “activity change, negative = inhibition” value is 3.99%.
Consider `CCCCn1c(N)c(N(CC(C)C)C(=O)c2cccc(S(=O)(=O)N3CCN(C(C)=O)CC3)c2)c(=O)[nH]c1=O`, for which the “activity change, negative = inhibition” value is -22.4%.
On to `O=C(CSc1ccccc1)Nc1nnc(/C=C/c2ccccc2)s1`, for which the “activity change, negative = inhibition” value was -19.1%.
Take `Cc1cc(=O)cc(C)n1-c1ccc(Cl)c(Cl)c1`: the “activity change, negative = inhibition” value is -1.31%.
Turning to `CCCc1ccc(-c2csc(NC(=O)Cc3cccs3)n2)cc1`, the Potency is 11.7 µM (active).
For the compound `O=C(c1cccc([N+](=O)[O-])c1)N1CCN(Cc2ccccc2)CC1`, the “activity change, negative = inhibition” value was -4.42%.
Regarding `CC(C)(O)c1ccccc1CC[C@H](SCC1(CC(=O)O)CC1)c1cccc(/C=C/c2ccc3ccc(Cl)cc3n2)c1`, the “activity change, negative = inhibition” value is -16.4%.

These data come from PubChem BioAssay AID504834 (National Center for Advancing Translational Sciences (NCATS), 2011).
